{"source": "the supplement of paper PMC11006884", "note": "About 6,500 targets were measured; listed, in parts, are those with a hit and a random draw of the rest. About 2% of all pairs of compound and target were hits. Unmarked numbers belong to inactive results."}
{"compound": "COC(=O)C#Cc1ccccc1 [methyl 3-phenylpropiolate]", "assay": "log2 ratio of iodoacetamide-alkyne labeling of the cysteine site, DMSO over compound (competition); higher = stronger covalent engagement of the cysteine by the compound, active = 1 or more", "conditions": "500 µM; treatment time 1 h; system: HEK293T cell lysate", "procedure,_shortened": "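HEK293T lysate at 2 mg/mL was treated with vehicle or electrophile (500 µM) for 1 h at ambient temperature, then labelled with iodoacetamide alkyne (1 h), clicked to sCIP-TMT reagents, pooled, digested with trypsin overnight at 37 °C, enriched on streptavidin and eluted with acid. Peptides were analysed by Orbitrap Eclipse LC-MS/MS with FAIMS and quantified in FragPipe, using duplicate channels and three replicates, with cysteines quantified in only one replicate excluded. The log2 competition ratio for each cysteine is the mean control-channel reporter intensity divided by the mean compound-channel reporter intensity.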"}
{"target": "FANCI C56 (UniProt Q9NVI1)", "sequence (Q9NVI1 whole entry, looked up)": "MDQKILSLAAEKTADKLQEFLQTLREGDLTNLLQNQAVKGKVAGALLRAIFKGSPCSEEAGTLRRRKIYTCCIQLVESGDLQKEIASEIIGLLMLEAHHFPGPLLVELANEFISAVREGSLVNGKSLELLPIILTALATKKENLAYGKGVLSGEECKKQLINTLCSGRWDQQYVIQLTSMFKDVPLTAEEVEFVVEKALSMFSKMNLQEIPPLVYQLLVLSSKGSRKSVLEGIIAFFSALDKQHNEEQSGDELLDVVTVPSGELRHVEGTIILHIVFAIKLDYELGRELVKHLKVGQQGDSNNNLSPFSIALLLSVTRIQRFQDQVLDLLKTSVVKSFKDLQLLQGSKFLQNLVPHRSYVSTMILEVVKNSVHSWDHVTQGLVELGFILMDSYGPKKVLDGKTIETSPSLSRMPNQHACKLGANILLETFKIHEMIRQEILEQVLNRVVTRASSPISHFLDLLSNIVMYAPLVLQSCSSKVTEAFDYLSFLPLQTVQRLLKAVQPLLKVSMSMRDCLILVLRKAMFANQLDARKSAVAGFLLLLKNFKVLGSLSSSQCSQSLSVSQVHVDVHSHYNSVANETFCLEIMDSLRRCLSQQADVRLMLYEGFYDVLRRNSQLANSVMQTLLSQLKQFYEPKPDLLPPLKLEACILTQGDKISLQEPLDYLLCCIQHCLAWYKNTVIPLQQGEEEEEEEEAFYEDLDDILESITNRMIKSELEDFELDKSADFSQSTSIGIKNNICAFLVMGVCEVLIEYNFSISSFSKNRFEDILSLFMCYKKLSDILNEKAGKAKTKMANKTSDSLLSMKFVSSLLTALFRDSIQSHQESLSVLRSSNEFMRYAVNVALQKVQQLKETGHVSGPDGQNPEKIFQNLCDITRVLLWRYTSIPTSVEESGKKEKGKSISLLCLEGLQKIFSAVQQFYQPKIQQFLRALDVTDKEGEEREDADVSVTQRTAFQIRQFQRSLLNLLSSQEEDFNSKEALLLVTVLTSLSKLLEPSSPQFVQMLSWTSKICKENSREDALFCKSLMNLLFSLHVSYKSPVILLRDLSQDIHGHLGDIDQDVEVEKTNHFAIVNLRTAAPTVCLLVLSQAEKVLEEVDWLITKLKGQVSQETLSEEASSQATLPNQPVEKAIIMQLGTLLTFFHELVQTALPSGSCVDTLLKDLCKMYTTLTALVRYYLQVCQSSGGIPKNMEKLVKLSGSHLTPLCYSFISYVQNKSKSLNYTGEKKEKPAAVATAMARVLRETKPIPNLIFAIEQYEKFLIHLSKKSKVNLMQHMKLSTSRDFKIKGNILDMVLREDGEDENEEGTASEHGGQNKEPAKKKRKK", "log2 ratio of iodoacetamide-alkyne labeling": 0.281}
{"target": "BCAP29 C171 (UniProt Q9UHQ4)", "sequence (Q9UHQ4 whole entry)": "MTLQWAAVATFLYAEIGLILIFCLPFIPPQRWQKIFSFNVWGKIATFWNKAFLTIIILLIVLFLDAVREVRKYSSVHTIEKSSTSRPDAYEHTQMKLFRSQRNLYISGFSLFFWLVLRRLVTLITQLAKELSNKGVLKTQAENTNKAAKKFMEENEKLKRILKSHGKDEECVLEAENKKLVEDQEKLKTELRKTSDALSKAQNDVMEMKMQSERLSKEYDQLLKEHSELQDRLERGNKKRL", "log2 ratio of iodoacetamide-alkyne labeling": "1.1 (active)"}
{"target": "UniProt Q9NQG6_C111", "log2 ratio of iodoacetamide-alkyne labeling": 0.389}
{"target": "FARSB C195 (UniProt Q9NSD9)", "log2 ratio of iodoacetamide-alkyne labeling": 0.621}
{"target": "KBTBD4 C455 (UniProt Q9NVX7)", "sequence (Q9NVX7 whole entry, looked up)": "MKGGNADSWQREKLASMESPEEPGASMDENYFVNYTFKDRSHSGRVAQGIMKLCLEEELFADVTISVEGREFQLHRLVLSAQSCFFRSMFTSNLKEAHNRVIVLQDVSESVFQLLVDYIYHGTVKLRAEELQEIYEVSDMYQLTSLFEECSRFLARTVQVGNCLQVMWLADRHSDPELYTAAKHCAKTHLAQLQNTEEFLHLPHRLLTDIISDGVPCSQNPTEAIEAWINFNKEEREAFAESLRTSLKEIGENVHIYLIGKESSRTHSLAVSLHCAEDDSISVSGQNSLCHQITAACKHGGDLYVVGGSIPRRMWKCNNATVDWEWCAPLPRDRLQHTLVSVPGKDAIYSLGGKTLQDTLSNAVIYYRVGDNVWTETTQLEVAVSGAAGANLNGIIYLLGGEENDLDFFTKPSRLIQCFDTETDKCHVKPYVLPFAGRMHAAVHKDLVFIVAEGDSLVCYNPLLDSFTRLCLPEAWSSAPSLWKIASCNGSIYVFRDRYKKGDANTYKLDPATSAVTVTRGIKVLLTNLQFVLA", "log2 ratio of iodoacetamide-alkyne labeling": 0.248}
{"target": "SAR1A C178 (UniProt Q9NR31)", "sequence (Q9NR31 whole entry, looked up)": "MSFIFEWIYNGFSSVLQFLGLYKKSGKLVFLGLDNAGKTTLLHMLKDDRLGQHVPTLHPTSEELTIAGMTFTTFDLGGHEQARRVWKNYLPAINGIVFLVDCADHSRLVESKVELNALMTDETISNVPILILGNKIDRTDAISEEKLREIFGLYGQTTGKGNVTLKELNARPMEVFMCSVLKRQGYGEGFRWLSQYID", "log2 ratio of iodoacetamide-alkyne labeling": 0.0354}
{"target": "ADD3 C73 (UniProt Q9UEY8)", "log2 ratio of iodoacetamide-alkyne labeling": 0.00986}
{"target": "FAM126A C300 (UniProt Q9BYI3)", "log2 ratio of iodoacetamide-alkyne labeling": 0.174}
{"target": "MLXIP C738 (UniProt Q9HAP2)", "sequence (Q9HAP2 whole entry)": "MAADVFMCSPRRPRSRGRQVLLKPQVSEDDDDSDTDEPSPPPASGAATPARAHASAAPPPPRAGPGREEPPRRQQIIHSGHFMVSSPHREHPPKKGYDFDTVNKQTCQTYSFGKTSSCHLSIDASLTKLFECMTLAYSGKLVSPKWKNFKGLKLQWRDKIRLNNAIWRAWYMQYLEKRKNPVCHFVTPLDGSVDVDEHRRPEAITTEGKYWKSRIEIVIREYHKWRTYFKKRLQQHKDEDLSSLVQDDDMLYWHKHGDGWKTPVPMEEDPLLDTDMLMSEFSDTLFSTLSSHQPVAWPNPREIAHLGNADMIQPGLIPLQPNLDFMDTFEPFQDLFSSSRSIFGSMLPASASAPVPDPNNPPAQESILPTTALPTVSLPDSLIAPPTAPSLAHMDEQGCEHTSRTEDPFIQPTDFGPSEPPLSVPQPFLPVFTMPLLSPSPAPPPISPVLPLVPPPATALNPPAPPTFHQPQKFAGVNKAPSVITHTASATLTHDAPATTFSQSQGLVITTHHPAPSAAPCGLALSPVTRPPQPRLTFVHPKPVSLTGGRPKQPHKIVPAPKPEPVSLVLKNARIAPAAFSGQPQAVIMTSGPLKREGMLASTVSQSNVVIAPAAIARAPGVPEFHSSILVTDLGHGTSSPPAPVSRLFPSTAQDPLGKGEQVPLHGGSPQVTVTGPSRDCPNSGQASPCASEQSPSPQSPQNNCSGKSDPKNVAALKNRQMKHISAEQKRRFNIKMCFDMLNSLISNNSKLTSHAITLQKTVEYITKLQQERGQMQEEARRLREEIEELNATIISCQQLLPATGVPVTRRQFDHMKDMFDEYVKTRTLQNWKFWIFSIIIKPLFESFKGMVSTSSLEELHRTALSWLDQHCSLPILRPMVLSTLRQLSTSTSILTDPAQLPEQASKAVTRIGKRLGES", "log2 ratio of iodoacetamide-alkyne labeling": -0.0833}
{"target": "CPSF2 C765 (UniProt Q9P2I0)", "sequence (Q9P2I0 whole entry, looked up)": "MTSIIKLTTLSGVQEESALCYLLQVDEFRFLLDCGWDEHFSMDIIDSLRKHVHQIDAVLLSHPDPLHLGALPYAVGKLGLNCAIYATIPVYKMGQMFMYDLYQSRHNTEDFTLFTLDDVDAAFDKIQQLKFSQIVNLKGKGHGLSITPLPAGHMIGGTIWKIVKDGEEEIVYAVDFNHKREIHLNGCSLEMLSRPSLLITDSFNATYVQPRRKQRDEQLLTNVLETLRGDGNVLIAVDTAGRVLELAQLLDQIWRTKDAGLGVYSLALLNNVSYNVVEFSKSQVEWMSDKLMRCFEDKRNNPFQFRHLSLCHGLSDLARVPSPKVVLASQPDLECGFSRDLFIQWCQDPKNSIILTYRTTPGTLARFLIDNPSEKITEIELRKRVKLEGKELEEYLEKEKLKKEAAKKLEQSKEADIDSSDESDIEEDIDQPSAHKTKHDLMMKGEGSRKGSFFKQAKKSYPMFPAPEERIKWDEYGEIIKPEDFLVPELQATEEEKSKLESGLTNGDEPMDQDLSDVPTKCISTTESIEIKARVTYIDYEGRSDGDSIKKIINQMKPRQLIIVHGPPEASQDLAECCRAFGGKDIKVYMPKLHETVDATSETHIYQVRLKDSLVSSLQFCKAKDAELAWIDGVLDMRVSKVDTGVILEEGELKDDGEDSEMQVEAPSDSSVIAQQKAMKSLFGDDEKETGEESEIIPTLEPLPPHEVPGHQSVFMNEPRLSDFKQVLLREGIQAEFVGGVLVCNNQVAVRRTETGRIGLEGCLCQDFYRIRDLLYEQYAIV", "log2 ratio of iodoacetamide-alkyne labeling": "1.01 (active)"}
{"target": "UniProt Q9BYG3_C269", "log2 ratio of iodoacetamide-alkyne labeling": 0.771}
{"target": "UTP6 C309 (UniProt Q9NYH9)", "log2 ratio of iodoacetamide-alkyne labeling": 0.0486}
{"target": "UTP6 C175 (UniProt Q9NYH9)", "log2 ratio of iodoacetamide-alkyne labeling": "1.62 (active)"}
{"target": "ATXN10 C356 (UniProt Q9UBB4)", "sequence (Q9UBB4 whole entry, looked up)": "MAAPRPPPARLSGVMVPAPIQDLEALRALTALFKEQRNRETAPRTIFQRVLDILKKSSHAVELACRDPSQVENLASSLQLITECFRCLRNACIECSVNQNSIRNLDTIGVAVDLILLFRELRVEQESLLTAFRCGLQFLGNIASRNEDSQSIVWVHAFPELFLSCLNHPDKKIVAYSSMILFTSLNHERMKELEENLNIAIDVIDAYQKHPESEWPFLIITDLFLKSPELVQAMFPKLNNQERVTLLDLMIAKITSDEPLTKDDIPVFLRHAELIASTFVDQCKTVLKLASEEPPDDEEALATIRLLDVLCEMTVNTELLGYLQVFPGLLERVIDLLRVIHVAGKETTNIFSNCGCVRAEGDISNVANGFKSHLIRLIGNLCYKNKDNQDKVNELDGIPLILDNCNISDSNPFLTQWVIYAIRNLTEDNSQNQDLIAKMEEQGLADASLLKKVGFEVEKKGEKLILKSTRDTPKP", "log2 ratio of iodoacetamide-alkyne labeling": "1.32 (active)"}
{"target": "PPAN C432 (UniProt Q9NQ55)", "sequence (Q9NQ55 whole entry, looked up)": "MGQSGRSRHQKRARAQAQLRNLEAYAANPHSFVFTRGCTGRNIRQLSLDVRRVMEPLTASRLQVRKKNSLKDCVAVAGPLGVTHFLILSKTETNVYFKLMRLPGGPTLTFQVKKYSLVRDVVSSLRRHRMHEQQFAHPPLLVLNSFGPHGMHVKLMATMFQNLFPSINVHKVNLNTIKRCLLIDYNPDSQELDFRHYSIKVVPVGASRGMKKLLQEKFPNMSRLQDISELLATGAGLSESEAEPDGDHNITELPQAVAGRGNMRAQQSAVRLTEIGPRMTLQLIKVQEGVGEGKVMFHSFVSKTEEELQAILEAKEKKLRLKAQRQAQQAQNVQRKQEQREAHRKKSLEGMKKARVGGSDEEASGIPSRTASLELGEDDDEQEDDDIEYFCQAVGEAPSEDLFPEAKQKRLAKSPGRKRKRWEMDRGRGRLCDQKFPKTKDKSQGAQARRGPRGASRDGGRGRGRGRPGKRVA", "log2 ratio of iodoacetamide-alkyne labeling": 0.73}
{"target": "MRPL44 C53 (UniProt Q9H9J2)", "log2 ratio of iodoacetamide-alkyne labeling": -0.0312}
